# Screens (PubChem)
# Shown are actives, neighbours in structure and some others; about 2% of the full set was active somewhere.
# Jurkat NFkB inh = inhibitors of induced NF-kB luciferase reporter, primary screen, TCR NF-kB activation inhibitor project, cell-based, luminescence, uHTS | Jurkat, PMA/ionomycin-induced NF-kB luciferase reporter | inhibition, % at 4 µM | 330,000 compounds, 0.53% hits | AID 435003, 2010; in the data active = inhibition above about 50%
# COUP-TFII inh = NR2F2 transcriptional activity inhibitors, primary screen, cell-based, luciferase reporter, HEK293T, luminescence | HEK293T NGFI-A luciferase reporter | 370,000 compounds, 0.7% hits | inhibition, % at 8.6 µM | COUP transcription factor 2 (Homo sapiens), P24468;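 active = inhibition above a per-plate cutoff, mean inhibition of test wells between control levels plus 3 SD, cut at about 38% in these data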;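 also: cells cotransfected with COUP-TFII expression vector driving the NGFI-A reporter; 0% = median of COUP-TF2 test wells and 100% = reporter-only cells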
# Target sequence (P24468 whole entry, looked up): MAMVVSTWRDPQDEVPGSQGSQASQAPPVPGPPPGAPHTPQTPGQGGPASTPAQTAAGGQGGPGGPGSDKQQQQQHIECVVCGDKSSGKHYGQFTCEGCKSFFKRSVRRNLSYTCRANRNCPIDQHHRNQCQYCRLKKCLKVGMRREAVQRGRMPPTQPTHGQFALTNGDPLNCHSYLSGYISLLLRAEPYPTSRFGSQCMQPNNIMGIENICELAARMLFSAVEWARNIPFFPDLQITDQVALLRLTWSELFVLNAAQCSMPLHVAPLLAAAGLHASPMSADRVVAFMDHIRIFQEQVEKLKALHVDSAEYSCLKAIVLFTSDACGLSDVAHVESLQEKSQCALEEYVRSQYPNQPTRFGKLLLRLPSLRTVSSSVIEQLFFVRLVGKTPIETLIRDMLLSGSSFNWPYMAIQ
# GalR3 antagonist = GalR3 antagonists in HEK293 cells, primary screen, cell-based, fluorescence readout | HEK293 GalR3-CNG cAMP membrane potential fluorescence; galR3 body fused to GalR1 C-terminus | inhibition, % at 3 µM | Galanin receptor type 3 (Homo sapiens), O60755 | 360,000 compounds, 0.44% hits | AID 651719, 2012;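 active = inhibition above the screen-wide average plus 3 SD, cut at about 13% in these data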;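 also: forskolin and galanin both at EC90 stimulate the cells; cAMP rise reported by CNG channel membrane potential dye signal; 0% = forskolin plus galanin with DMSO and 100% = forskolin alone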
# 697 NFkB inh = inhibitors of PMA/ionomycin-induced NF-kB reporter, 697 cells, primary screen, B-cell NF-kB inhibitor project, cell-based, luminescence, uHTS; 330,000 compounds, 0.33% hits; 697 B-cell NF-kB luciferase reporter, 16 h; AID 435022, 2010; inhibition, % at 4 µM; in the data active = inhibition above about 35%
# Gli-Sufu block = Gli-Sufu pathway antagonists, primary screen, luciferase luminescence, Sufu-KO-LIGHT cells, uHTS | Sufu-KO-LIGHT fibroblasts, Gli luciferase reporter luminescence | inhibition, % at 5 µM | 340,000 compounds, 0.74% hits | AID 588413, 2011;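 active = inhibition above about 55%, limit read from the data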;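 also: 0% = DMSO-treated cells and 100% = wells with medium but no cells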
# Jurkat NFkB conf = PMA/ionomycin-induced NF-kB reporter inhibitors, Jurkat retest, confirmation, T-cell NF-kB inhibitor project, cell-based, luminescence, single concentration; inhibition, % at 4 µM; Jurkat NF-kB luciferase, 16 h; 2,700 compounds, 27% hits; shares compounds with Jurkat NFkB inh;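 active = inhibition reaching about 45% at 4 µM in either replicate, limit read from the data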;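 also: plate controls were PMA/ionomycin stimulated DMSO wells for no effect and unstimulated DMSO wells for full effect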
# The depositor's hits bear a star; . = not tested or not shown; ! = not active in a repeat.
SMILES,Jurkat NFkB inh,COUP-TFII inh,GalR3 antagonist,697 NFkB inh,Gli-Sufu block,Jurkat NFkB conf
Cc1noc(C)c1COc1ccccc1C(=O)N1CCN(c2cccc(C(F)(F)F)c2)CC1,55*,19,-12,-65,9,16
S=C(c1ccc(-c2ccc(Br)cc2)o1)N1CCCCC1,-175,-37,2,-181,-97,-115
CCC1(c2ccccc2)NC(=O)N(CC(=O)Nc2cc(C(F)(F)F)ccc2N2CCCC2)C1=O (stereo not given),54*,-4,-5,10,8,-17
O=C(CSc1nc(-c2ccco2)cc(C(F)(F)F)n1)Nc1ccc2c(c1)CCC2,61*,-10,-5,8,3,24
CC(C)CN(C(=O)CN1CCN(c2cccc(Cl)c2)CC1)c1c(N)n(CC(C)C)c(=O)[nH]c1=O,9,-13,-6,8,11,.
CN(C)c1ccc(/C=N/n2ncc3ccccc32)cc1,-174,.,.,-159,-67,-65
CC1=Nc2ccccc2/C1=C\c1sc(Nc2ccc(C)cc2)nc1O,53*,-63,-1,-22,35,61*
CCOC(=O)c1cc(CC)sc1NC(=O)c1ccc2c(c1)OCCO2,-23,-22,2,-7,2,.
CCOc1ccc(S(=O)(=O)N2CCN=C2c2ccccc2)cc1,54*,4,-3,-65,0,12
O=C(Nc1ccc2ccccc2c1)c1cccc([N+](=O)[O-])c1,-96,-38,-5,-94,13,.
O=c1c2sc(-c3ccccc3)cc2nc2n1CCCCC2,-166,-27,-4,-209,-92,-123
O=C(N/N=C\c1ccc(Cl)s1)C1COc2ccccc2O1 (stereo not given),37,-13,-5,11,-4,.
Cc1ccc(-c2nc(CS(=O)(=O)CC(=O)NCCCN(Cc3ccccc3)C(C)C)c(C)o2)cc1,10,18,-3,-18,24,.
O=C(N/N=C/c1c(O)ccc2ccccc12)c1ccc(Br)o1,52*,-21,-3,-2,66*,62*
O=C(COc1ccc(Br)cc1)Nc1ccncc1,15,-5,-1,-1,7,.
O=C(Nc1cccc(Cl)c1)OC1CCC12CCC(c1ccccc1)CC2 (stereo not given),.,-6,.,.,.,.
O=C(c1cc(-c2ccncc2)nc2c(Cl)cccc12)N1CCN(c2ccccc2F)CC1,60*,-25,-5,1,.,36
CCOC(=O)[C@@]12CN(C(=O)OC(C)(C)C)CC=C1N(Cc1ccc(OC)cc1)C(=O)[C@H]2CC(=O)N1CCC(c2ccccc2)CC1,.,14,.,.,.,.
CC(C)C[C@@H]1COc2cccc(N3CCCC3)c2S(=O)(=O)N1C,.,-11,.,.,.,.
COc1ccc(-c2cc(C(=O)Nc3cc(Br)ccc3O)no2)cc1,-29,-10,-7,-98,-7,.
CCOC(=O)C(C)Sc1nc2c(c(=O)[nH]c(=O)n2C)n1CCc1ccccc1 (stereo not given),-2,-7,-2,-2,-2,.
COc1cc2nc(NC(=O)c3ccco3)sc(=O)c2cc1OC,80*,-4,2,24,12,89*
CCCc1cc(C(=O)N/N=C/c2ccc(CC)s2)c2ccccc2n1,56*,-6,11,-30,2,48
COc1cccc(-c2nnc(SCC(=O)Nc3ccc(OCc4ccccc4)cc3)n2Cc2ccco2)c1,.,-1,.,.,.,.
N[C@H](C(=O)N[C@@H](Cc1ccccc1)C(=O)N1CCC2CCN(S(=O)(=O)c3ccccc3)CC21)c1ccccc1 (stereo not given in full),.,-59,.,.,.,.
SMILES,Jurkat NFkB inh,COUP-TFII inh,GalR3 antagonist,697 NFkB inh,Gli-Sufu block,Jurkat NFkB conf
COc1cc(/C=N/NS(=O)(=O)c2ccc(C)cc2)ccc1OCc1ccc(C(=O)O)cc1,63*,-48,-3,-9,-163,28
COc1ccc(NC(=O)C(=O)NCC2CCCN2S(=O)(=O)c2cccs2)cc1 (stereo not given),65*,10,-1,-4,3,54*
CCC(=O)N1CCc2cc(OC)c(OC)cc2C1COc1ccc(F)cc1 (stereo not given),64*,11,-7,-13,-3,-1
Fc1ccc(F)c(Cn2ccc3ccc(-c4ccc5ccn(Cc6cc(F)ccc6F)c5c4)cc32)c1,.,2,.,.,.,.
CCOc1ccc2c(c1)OC(c1ccc(OC)cc1)(C(F)(F)F)NC2=O (stereo not given),57*,-36,-3,-12,-16,40
CCOC(=O)c1ccc2nc(Nc3nc4ccc(F)cc4s3)sc2c1,56*,-2,0,10,16,85*
C[C@@H]1[C@@H](O)C[C@@]2(C[C@H](O)c3cc(Cl)cc(Cl)c3O2)O[C@H]1c1ccccc1Cl,.,-9,.,.,.,.
CCC[C@H]1[C@@H](NC(=O)c2ccc(N(C)C)cc2)CC[C@@]23CCCN2C(=O)CCC[C@@H]13,.,1,.,.,.,.
Cc1ccccc1CN1CCCCC(NC(=O)c2c(F)cccc2F)C1=O (stereo not given),.,-8,.,.,.,.
Cc1cccn2cc(-c3ccc(F)cc3)nc12,-167,-40,-1,-198,-119,-93
C=CCN1C(=O)[C@@H](CC(=O)NCCCC)[C@]2(C(=O)OC)CCCCC=C12,.,-4,.,.,.,.
Cn1cccc1/C=C1\SC(=Nc2ccc(O)cc2)NC1=O,56*,-96,2,-52,37,8
O=C(CC(Nc1ccccc1Cl)C(=O)OCC(=O)c1cccs1)c1ccccc1 (stereo not given),-200,2,-6,-232,13,2
C=CCn1c(CCCNC(=O)C(C)(C)C)nc2ccccc21,7,-6,.,12,-1,.
CCOC(=O)c1oc2ccc(S(=O)(=O)n3nc(-c4ccc(OC)cc4)cc3N)cc2c1C,58*,6,5,-50,25,28
O=C1NC(=Nc2ccccc2Cl)S/C1=C\c1cccc([N+](=O)[O-])c1O,13,21,-6,7,19,.
O=C(O)CCN1C(=O)/C(=C/c2cccc(OCc3ccc(F)cc3)c2)SC1=S,.,-24,.,.,.,.
Cc1c(C(=O)Nc2cccc(Cl)c2)oc2ccc(S(=O)(=O)N3CCC4(CC3)OCCO4)cc12,60*,.,.,-37,11,30
Cc1ccccc1/C=C/c1cc[n+](C)cc1,3,-21,-3,1,6,.
Cc1scc(C(=O)N/N=C/c2ccco2)c1C,-51,-31,-4,-36,-56,.
